According to the supplement of paper PMC10981050:
Several values for one entry are separate records, joined by “and”; a condition that tells them apart may be missing. Equal values may be shown once. Where a name gives a salt, the structure may show the parent alone.

Key:
Assay in all cases: cell viability relative to vehicle control; higher = less cytotoxic
Details in all cases: 10 µM
[1] = test system: K562
Outline: (§1)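 After removal of identity-inconsistent compounds, the Selleck bioactive, kinase and epigenetic probe libraries were screened on CRISPR-edited mutant clones and isogenic wild-type clones of four leukaemia lines. Plates were 384-well, each well holding 2000 cells in 50 µL medium and receiving a single 10 µM acoustically dispensed dose. CellTiter-Glo luminescence was read 48 h later, after the supernatant was taken off. Genedata Screener was used to express viability as percent of the on-plate vehicle control.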

[2] = test system: MARIMO
Outline: as §1

[3] = test system: MOLM14
Outline: as §1

[4] = test system: OCI-AML2
Outline: as §1

| Compound | cell viability ([1]; SRSF2 genotype: SRSF2 P95H/wt) | cell viability ([1]; SRSF2 genotype: SRSF2 wt/wt) | cell viability ([2]; SRSF2 genotype: SRSF2 P95H/wt) | cell viability ([2]; SRSF2 genotype: SRSF2 wt/wt) | cell viability ([3]; SRSF2 genotype: SRSF2 P95H/wt) | cell viability ([3]; SRSF2 genotype: SRSF2 wt/wt) | cell viability ([4]; SRSF2 genotype: P95H/wt) | cell viability ([4]; SRSF2 genotype: wt/wt) |
| --- | --- | --- | --- | --- | --- | --- | --- | --- |
| NC(=O)c1ncn([C@@H]2O[C@H](CO)[C@@H](O)[C@H]2O)n1 [Ribavirin (Copegus)] | 100% and 95.1% | 90.2% | 87.2% | 97.3% | 56.2% | 24% | 99.6% | 92.5% |
| CC[C@H](C)C(=O)O[C@H]1C[C@H](O)C=C2C=C[C@H](C)[C@H](CC[C@@H](O)C[C@@H](O)CC(=O)O)[C@H]21 [Pravastatin sodium] | 103% and 97.3% | 92.3% | 95.2% | 103% | 104% | 102% | 91% | 105% |
| Cc1ccc(NC(=O)c2ccc(CN3CCN(C)CC3)cc2)cc1Nc1nccc(-c2cccnc2)n1 [Imatinib Mesylate (STI571)] | 11.9% and 25.7% | 16.7% | 103% | 104% | 80.7% | 94% | 82.3% | 78% |
| CS(=O)(=O)Nc1ccc([N+](=O)[O-])cc1OC1CCCCC1 | 99.4% and 103% | 97% | 102% | 95.3% | 94.4% | 98.8% | 107% | 101% |
| COc1ccc2cc3[n+](cc2c1OC)CCc1cc2c(cc1-3)OCO2 [Berberine Sulfate] | 62.4% and 69.2% | 72.4% | 66.7% | 59.5% | 71% | 75.3% | 49.8% | 46.2% |
| CCN(CC)c1ccc2cc(-c3nc4ccccc4s3)c(=O)oc2c1 [Coumarin 6] | 106% and 105% | 102% | 106% | 112% | 108% | 107% | 101% | 108% |
| CC(C)CC(NC(=O)C(Cc1ccccc1)CC(O)C(Cc1ccccc1)NC(=O)OC(C)(C)C)C(=O)NC(Cc1ccccc1)C(N)=O (stereo not drawn) | 106% and 109% | 111% | 106% | 99.5% | 108% | 106% | 112% | 120% |
| Nc1cccc(-c2cc3c(Oc4cccc(O)c4)ncnc3[nH]2)c1 | 28.4% and 39.8% | 27.7% | 84.4% | 94.5% | 37.8% | 35.5% | 53.4% | 53.3% |
| N=C(NCCCCCCNC(=N)NC(=N)Nc1ccc(Cl)cc1)NC(=N)Nc1ccc(Cl)cc1 [Chlorhexidine] | 14.9% and 12% | 23% | 39.3% | 34.6% | 5.12% | 4.9% | 2.08% | 6.07% |
| CC(C)OC(=O)C1=CN(C(=O)c2ccc(F)c(F)c2)CC(C)(C)c2c1[nH]c1ccccc21 [Turofexorate Isopropyl (XL335)] | 100% and 97.7% | 103% | 96.7% | 102% | 97% | 98.5% | 92.7% | 96.7% |
| CC(=O)SCC(Cc1ccccc1)C(=O)NCC(=O)OCc1ccccc1 (stereo not drawn) [Racecadotril (Acetorphan)] | 108% and 106% | 103% | 98.3% | 99% | 106% | 105% | 118% | 102% |
| Cc1nc(C)c(C)nc1C [Tetramethylpyrazine] | 111% and 112% | 118% | 107% | 111% | 108% | 107% | 112% | 116% |
| O=C(Cn1cnnn1)N[C@@H]1C(=O)N2C(C(=O)O)=C(CSc3nncs3)CS[C@H]12 [Ceftezole sodium] | 108% and 99.1% | 120% | 101% | 105% | 109% | 110% | 123% | 118% |
| CN(C)CCOC(c1ccccc1)c1ccccc1 [Diphenhydramine HCl (Benadryl)] | 91.2% and 88.2% | 85.9% | 76.8% | 91.7% | 88.3% | 85.8% | 87.8% | 92.3% |
| C=C1CC23CCC4C(C)(C(=O)OC5OC(CO)C(O)C(O)C5O)CCCC4(C)C2CCC1(OC1OC(CO)C(O)C(OC2OC(CO)C(O)C(O)C2O)C1OC1OC(C)C(O)C(O)C1O)C3 (stereo not drawn) [Rebaudioside C] | 101% and 99.8% | 106% | 108% | 111% | 106% | 103% | 112% | 101% |
| Cc1ncc(CO)c(CO)c1O [Pyridoxine] | 98.2% and 103% | 97.3% | 107% | 96.3% | 101% | 102% | 106% | 99.6% |
| COC(=O)[C@]12CCC(C)(C)C[C@H]1[C@H]1C(=O)C=C3[C@@]4(C)C=C(C#N)C(=O)C(C)(C)[C@@H]4CC[C@@]3(C)[C@]1(C)CC2 [Bardoxolone Methyl] | 2.03% and 0.75% | 1.02% | 0.23% | 0.28% | 0.15% | 0.13% | 0.19% | 0.13% |
| OCCc1ccc(O)c(O)c1 [Hydroxytyrosol] | 94.8% and 103% | 98.2% | 90.5% | 103% | 97.5% | 104% | 105% | 106% |

| Compound | cell viability ([1]; SRSF2 genotype: SRSF2 P95H/wt) | cell viability ([1]; SRSF2 genotype: SRSF2 wt/wt) | cell viability ([2]; SRSF2 genotype: SRSF2 P95H/wt) | cell viability ([2]; SRSF2 genotype: SRSF2 wt/wt) | cell viability ([3]; SRSF2 genotype: SRSF2 P95H/wt) | cell viability ([3]; SRSF2 genotype: SRSF2 wt/wt) | cell viability ([4]; SRSF2 genotype: P95H/wt) | cell viability ([4]; SRSF2 genotype: wt/wt) |
| --- | --- | --- | --- | --- | --- | --- | --- | --- |
| N#Cc1c(NC(=O)c2cccc3ccccc23)sc2c1CCCC2 [JNK inhibitor IX] | 16.2% and 37.1% | 34.9% | 6.04% | 9.03% | 14.5% | 3.68% | 8.78% | 12.3% |
| O=C(NC1CCN(CCCCC2(C(=O)NCC(F)(F)F)c3ccccc3-c3ccccc32)CC1)c1ccccc1-c1ccc(C(F)(F)F)cc1 [Lomitapide] | 0.51% and 0.47% | 0.4% | 0.42% | 0.43% | 0.37% | 0.37% | 0.35% | 0.46% |
| C/C=C(/C)C(=O)OC(C)(C)[C@@H]1Cc2c(ccc3ccc(=O)oc23)O1 [Columbianadin] | 99.8% and 97.1% | 99.2% | 87.8% | 86.5% | 102% | 98.4% | 72.8% | 77.5% |
| CC(=O)O[C@H]1CC(=O)OC(C)(C)[C@@H]2CC(=O)[C@]3(C)[C@H](CC[C@@]4(C)[C@@H](c5ccoc5)OC(=O)[C@H]5O[C@]543)[C@@]12C [Nomilin] | 101% and 95.9% | 97.8% | 87.1% | 105% | 99.2% | 104% | 94.8% | 101% |
| O=C(O)c1ccc2c(c1)nc(Nc1cccc(Cl)c1)c1ccncc12 [cx-4945 (Silmitasertib)] | 49.9% and 60.1% | 63.7% | 49.7% | 47.3% | 26.9% | 34% | 5.84% | 22.2% |
| O=C(O)CCc1ccc(O)cc1 [Phloretic acid] | 99.4% and 99.9% | 94.6% | 93.9% | 104% | 109% | 103% | 99.2% | 105% |
| CC[C@H]1OC(=O)[C@H](C)[C@@H](O[C@H]2C[C@@](C)(OC)[C@@H](O)[C@H](C)O2)[C@H](C)[C@@H](O[C@@H]2O[C@H](C)C[C@H](N(C)C)[C@H]2O)[C@](C)(O)C[C@@H](C)[C@@H]2N[C@@H](COCCOC)O[C@H]([C@H]2C)[C@]1(C)O [Dirithromycin] | 98.3% and 98% | 98.5% | 97.1% | 109% | 98.7% | 102% | 94.6% | 107% |
| COc1c2c(cc3oc(COC4OC(CO)C(O)C(O)C4O)cc(=O)c13)OC(C(C)(C)O)C2 (stereo not drawn) [Prim-o-glucosylcimifugin] | 83.8% and 84.2% | 88.3% | 84% | 94% | 88.3% | 88.2% | 91.8% | 98.1% |
| COc1ccccc1C(=O)Nc1cc2c(cc1N1CCCC1)n(C)c(=O)n2C | 91.5% and 100% | 92% | 84.1% | 95.3% | 79.4% | 83.4% | 63.5% | 69.2% |
| C=CC(=O)N1CCC[C@@H](n2nc(-c3ccc(Oc4ccccc4)cc3)c3c(N)ncnc32)C1 | 35.9% and 57.5% | 42.9% | 70.9% | 89.1% | 16.5% | 17.8% | 44.3% | 53.1% |
| Oc1ccc2ccccc2c1N=Nc1ccc(N=Nc2ccccc2)cc1 [Solvent Red 23] | 83.7% and 81.2% | 82% | 82.6% | 90.8% | 76% | 85.3% | 75.3% | 78.7% |
| O=c1sn(-c2cccc3ccccc23)c(=O)n1Cc1ccccc1 [Tideglusib] | 77.4% and 78.3% | 82.9% | 70.7% | 79.9% | 55.5% | 68.8% | 54.7% | 53.3% |
| COc1ccccc1 [Anisole] | 96.8% and 90.2% | 102% | 98.6% | 101% | 94.6% | 101% | 99.5% | 110% |
| O=S(=O)(O)Oc1ccc(C(c2ccc(OS(=O)(=O)O)cc2)c2ccccn2)cc1 [Sodium Picosulfate] | 103% and 102% | 108% | 106% | 112% | 103% | 104% | 104% | 101% |
| CN(C)CCCC1(c2ccc(F)cc2)OCc2cc(C#N)ccc21 (stereo not drawn) [Citalopram HBr] | 98.3% and 92.9% | 92.5% | 94.2% | 108% | 91.5% | 101% | 90.8% | 97.9% |
| O=S(=O)(NC1CCCCC1)c1ccc2c(c1)C(=NO)c1cc(S(=O)(=O)NC3CCCCC3)ccc1-2 | 80.3% and 92.9% | 92.3% | 4.08% | 57.4% | 11.1% | 70.7% | 0.52% | 0.59% |
| CC(C)(CCCCCC(O)CCCCCC(C)(C)C(=O)O)C(=O)O | 103% and 96.8% | 102% | 106% | 106% | 104% | 104% | 97.5% | 108% |
| CC1(C)C=Cc2cc(-c3coc4cc(O)ccc4c3=O)ccc2O1 [Corylin] | 78.5% and 85.9% | 85.4% | 70.9% | 69.7% | 97% | 97.4% | 56.4% | 60.8% |
